Compounds with a hit are over-represented: about 27% of the library has one in this group of screens.
Cav3 T inh – Cav3.2 calcium influx blockers – cell-based, Fluo-4 calcium fluorescence, FDSS, MLSMR library, primary screen; Voltage-dependent T-type calcium channel subunit alpha-1H (Homo sapiens), O95180; Cav3.2-expressing cells; active compounds read low; B-score at 10 µM; hit rate 4% among 100,000;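 active = single-dose well whose peak fluorescence ratio is a statistical outlier from its plate by either plate-standardised score or position-corrected B-score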
CYP2C19 act – human CYP2C19 activators, primary screen, biochemical, luminescence | recombinant CYP2C19, luciferin-H EGE luminescence; active compounds read high; 0 = fully inhibited enzyme, 1 = untreated enzyme | activation factor at 5 µM | 96,000 tested, under 10 active | AID 1025, 2008;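 active = activation factor of at least 2 at 5 µM in the primary screen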;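 also: 0 = wells with 2.5 mM tranylcypromine and 1 = vehicle-only wells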
CYP2C9 inh – blockers of cytochrome P450 2C9 activity – biochemical, luminescence, ADME assay, primary screen; CYP2C9 Supersomes, luciferin-H conversion; inhibition, % at 5 µM; hit rate 20% among 96,000; AID 777, 2007;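 active = blocking of liver enzyme CYP2C9 beyond about 50% at 5 µM, limit read from the data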
CYP2C19 inh – blockers of cytochrome P450 2C19 activity – biochemical, luminescence, ADME assay, primary screen | P33261 | CYP2C19 Supersomes, luciferin-H EGE luminescence, 30 min | inhibition, % at 5 µM | hit rate 21% among 96,000;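 active = CYP2C19 inhibition above a set limit at 5 µM in the primary screen, cut at about 50% in these data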;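 also: plate controls were negative control wells for no effect and 2.5 mM tranylcypromine positive control for full effect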
CYP2C9 act – human CYP2C9 activators, primary screen, biochemical, luminescence; recombinant CYP2C9, luciferin-H conversion; active compounds read high; factor 1 = untreated enzyme, 0 = blocked; activation factor at 5 µM; hit rate 1.4% among 96,000;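 active = activation factor of 2 or more for CYP2C9 at a 5 µM dose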;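 also: 0 = sulfaphenazole-blocked wells and 1 = vehicle-only wells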
The depositor's hits bear a star; / = not tested or not shown.

SMILES	Cav3 T inh	CYP2C19 act	CYP2C9 inh	CYP2C19 inh	CYP2C9 act
CC(C)Sc1nc(N2CCOCC2)c2c3c(sc2n1)COC(C)(C)C3	-3.8	0.6	58*	36	0.4
CCOc1nc(NC2CCCCC2)nc(NC(C)(C)C)n1	-5.3*	/	/	/	/
O=C(c1ccccc1)c1cncc(Br)c1	-0.55	0.9	7	11	0.9
O=C(/C=C/c1c(Cl)cccc1Cl)N1CCN(c2ncccn2)CC1	-4.3*	0	52*	96*	0.5
COc1ccc(C(=O)N2CCN(c3ccccn3)CC2)cc1	0.83	0.3	20	67*	0.8
COC(=O)CCCCCN1C(=O)NC(C2CC2)C(C(=O)OCc2ccccc2)=C1C (stereo unspecified)	-0.97	/	/	/	/
CCOC(=O)c1noc(C)c1C(=O)Nc1cccc(F)c1	/	0.6	5	42	1
CC(C)CCOP(=O)(c1ccc(N(C)C)cc1)C(O)c1ccccn1 (stereo unspecified)	0.36	0.2	44	80*	0.6
COc1ccc(CNC(=O)CS(=O)Cc2nc(-c3ccc(C)cc3)oc2C)cc1 (stereo unspecified)	-4.7	0.7	43	34	0.6
COc1cccc(C(=O)Nc2cc(=O)n(C)c(=O)n2C)c1	0.47	/	/	/	/
COC(=O)N1CC(c2ccccc2)CC1=O (stereo unspecified)	0.11	0.6	20	35	0.8
Cc1onc(-c2ccccc2)c1C(=O)Nc1ccc2c(C)cc(=O)oc2c1	0.05	0.8	40	15	0.6
CS(=O)(=O)N1CCC(C(=O)c2cccc(Cl)c2)CC1	0.91	0.2	33	79*	0.7
Cc1ccn2c(-c3csc(NCc4ccccc4)n3)c(C)nc2c1	0.89	/	/	/	/
COCCn1c(=S)[nH]c2cc(C(=O)NCC3CCCO3)ccc2c1=O (stereo unspecified)	-0.56	0.2	52*	76*	0.5
Cc1c(C(=O)N2CCCC2)sc(NC(=O)c2ccccc2)c1C#N	-0.67	/	/	/	/
Cc1cccc(NC(=O)Nc2cccc(F)c2)n1	-0.31	0.8	10	17	0.9
Cn1cnnc1SC1CCCCC1NS(=O)(=O)c1ccc(Cl)cc1 (stereo unspecified)	0.2	/	/	/	/
CC(=O)CC(=O)Nc1ccn(-c2ccccc2)n1	0.47	1	0	1	1
O=C(NC1CCCCC1)N1CCN(C(=O)c2ccco2)CC1	-0.0068	0.9	5	8	0.9
CCCCC(=O)Nc1ccc(N2CCN(S(C)(=O)=O)CC2)cc1	1.1	1	5	2	1
COC(=O)CSc1nnc(CNC(=O)c2ccccc2OC)n1-c1ccc(OC)cc1	0.082	1.1	-3	-11	1
Cc1cc(=O)oc2c1c(C)nn2-c1ccc(C(=O)OC(C)C)cc1	/	0.9	24	14	0.8
CC(OC(=O)CNC(=O)c1ccc2c(c1)OCO2)C(=O)NCCC1=CCCCC1 (stereo unspecified)	-0.63	0.4	41	63*	0.6
c1ccc(-c2c[nH]c3[n+]2CCCCC3)cc1	0.53	0.5	-4	55*	1
SMILES	Cav3 T inh	CYP2C19 act	CYP2C9 inh	CYP2C19 inh	CYP2C9 act
COc1ccc(/C(N)=C/C(=O)C(C)(C)C)cc1	-1.1	0.3	42	74*	0.6
O=C(Nc1cccc(N2CCCC2)c1)c1cccs1	0.41	1	12	-2	0.9
Cc1occc1C(=O)NCc1ccccc1F	-0.11	0.5	51*	45	0.5
Cn1c(=O)oc2cc(S(=O)(=O)N3CCCC(C(=O)N4CC=C(c5ccccc5)CC4)C3)ccc21 (stereo unspecified)	/	0.3	-22	72*	1.2
Cc1ccc(-c2nn(CC(=O)N(C)C)c(=O)c3ccccc23)cc1S(=O)(=O)N(C)C	-0.76	0.8	62*	21	0.4
Cc1ccc(NC(=O)NNC(=O)Cn2nc(-c3ccccc3)c(-c3ccccc3)c(C#N)c2=O)cc1	-7*	0.8	57*	24	0.4
O=C(Nc1ccc(S(=O)(=O)N2CCCC2)cc1)N1c2ccccc2Sc2ccccc21	-0.93	0.9	74*	8	0.3
COc1cc(C)c(Cl)cc1S(=O)(=O)n1ccnc1C	-0.2	0.1	-52	92*	1.5
O=C(NCc1ccccc1)c1c[nH]c2ccc(S(=O)(=O)Nc3ccc4c(c3)OCCO4)cc2c1=O	1.5	0.7	89*	32	0.1
Cc1cc(O)ccc1Nc1nc(-c2sc(N)nc2C)cs1	0.9	1	2	4	1
COc1cccc(NC(=O)CCN2C(=O)c3ccccc3S2(=O)=O)c1	-0.14	0.5	18	50	0.8
CN(NC(N)=O)c1ncc(C(F)(F)F)cc1Cl	1.7	0.9	0	5	1
COC(=O)c1cc(-c2ccccc2)n(CCN)c1C	-0.31	/	/	/	/
COC(=O)C(C)(C(=O)OC)c1ccc([N+](=O)[O-])cn1	-0.025	0.9	-5	6	1
Cc1cccc(N2CC(C(=O)OCC(=O)c3ccc(OC(=O)c4cccs4)cc3)CC2=O)c1C (stereo unspecified)	-0.11	0.3	76*	71*	0.2
CC(C)(C)[C@@H]1C=C(C(N)=O)O[C@H](OCCCCO)C1	0.96	/	/	/	/
O=CNc1ccc(S(=O)(=O)NCc2ccccc2)cc1	0.45	0.1	-78	90*	1.8
C/C=C\C=C\C(=O)N1CC2(CC(c3cccc(NC(=O)CC(c4ccccc4)c4ccccc4)c3)=NO2)C[C@H]1C(N)=O (stereo partly specified)	-0.047	/	/	/	/
COC(=O)c1cc2ccsc2n1CC(=O)Nc1cc(Cl)ccc1OC	-1.4	0.5	36	51*	0.6
Cn1c(SCc2ccccc2)nnc1-c1cccs1	0.017	0.6	-8	41	1.1
O=C(CC1SC(=NC2CCCCC2)NC1=O)Nc1ccccc1 (stereo unspecified)	1.3	/	/	/	/
c1ccc(Cn2nnc(CNc3ccccc3)c2-c2c(CNc3ccccc3)nnn2Cc2ccccc2)cc1	-2.3	/	/	/	/
CC(C)NC(=O)N(O)C1N(Cc2ccc3c(c2)OCO3)C(=S)SC1(C)C (stereo unspecified)	0.56	0	94*	98*	0.1
Nc1cc(-c2cccc(F)c2)nn1S(=O)(=O)c1cccc2nsnc12	-5.2*	/	/	/	/
Cc1ccc2c(c1)N(CCC(=O)NC(C)C)C(=O)CO2	0.21	0.9	-22	15	1.2
CC(C)NC(=O)c1ccccc1NC(=O)CCS(=O)(=O)Cc1ccccc1	0.65	1	76*	4	0.2
COC(=O)c1cn(CC(=O)NCc2ccco2)c2ccccc12	0.37	0.1	30	92*	0.7
CCn1c(=O)cc(SCC(=O)Nc2cccnc2)c2ccccc21	-0.25	1.1	-144	-13	2.4*
COc1cc(NC(=O)CN2CCN(S(=O)(=O)c3ccc(C(C)C)cc3)CC2)cc(OC)c1	-4.2*	0.3	30	74*	0.7
